Source: PubChem BioAssay (The Scripps Research Institute Molecular Screening Center)
Shown is part of a subset that was picked to be rich in hits.
TTR transcr act – activators of transthyretin transcription. AID 1117267. activation, % at 16.7 µM. SH-SY5Y TTR promoter Gaussia luciferase, luminescence; 100% = recombinant luciferase protein wells. 1.3% of 92,000 active;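 active means activation above the mean of all tested compounds plus 3 SD, cut at about 9.5% in these data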;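 further: cells exposed to compounds for one day before reading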
HuH7 TTR inh – decreases TTR transcription in HuH7 cells in activator counter-screen; 4% of 1,100 active; AID 1117279; HuH7 TTR promoter-Gaussia luciferase reporter, luminescence; inhibition, % at 16.7 µM; shares compounds with TTR transcr act;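 active means average inhibition above the solvent-only control wells' mean plus 3 SD, cut at about 15% in these data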;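 further: inhibitors lower well luminescence so higher value means more inhibition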
TTR up confirm – human TTR transcription activation, confirmation. shares compounds with TTR transcr act. SHSY5Y TTR promoter Gaussia luciferase, luminescence; 100% = purified Lucia enzyme wells, no cells. activation, % at 16.7 µM. 1,100 tested, under 10 active. AID 1117280;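 active means mean activation above a set limit taken from the earlier primary screen, cut at about 11% in these data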
Numbers stand for hits; n = inactive.

SMILES	TTR transcr act	others
COC[C@@H]1CCCN1c1cccc2c1S(=O)(=O)N1CC[C@@H](C1)O2	n
COC(=O)[C@]12C[C@H](CC(=O)NCc3cccc4ccccc34)C(=O)N(Cc3ccccc3)C1=C[C@H](COCc1ccccc1)O[C@@H]2C	n
COc1ccc(C(=O)NCCCc2ccccc2)cc1	n
CC(c1ccccc1)N1C(=O)/C(=C/c2ccncc2)SC1=S (stereo not drawn)	n
Cc1cc(NC(=O)CCCn2nc([N+](=O)[O-])cc2C)no1	n
O=S1(=O)CCOC[C@H](Cc2ccccc2)N1Cc1ccc(F)cc1	n
C/C(=N\NC(=O)c1nn(C)c(C)c1Br)c1ccc(NC(=O)C2CCCC2)cc1	n
COc1ccc(-n2nnnc2C(c2cc3ccccc3o2)N2CCN(C/C=C/c3ccccc3)CC2)cc1 (stereo not drawn)	n
CCOc1cc(/C=C/C(=O)OCC(=O)NCC2CCCO2)cc(Cl)c1OC (stereo not drawn)	n
Cc1ccccc1C(C(=O)NCc1ccco1)N(CC1CCCO1)C(=O)Cn1nnc2ccccc21 (stereo not drawn)	12.0	HuH7 TTR inh=n;TTR up confirm=n
CCCCCC(=O)NC1CCCCN(Cc2ccc(C)cc2)C1=O (stereo not drawn)	n
CC(C)(N[C@@H](Cc1ccccc1)C(=O)NCC(c1ccccc1)c1ccccc1)C(=O)NC1CCCCC1	n
COc1cc(CN2CCCC(CO)(Cc3ccccc3)C2)ccc1O (stereo not drawn)	n
Cc1ccc(CNC(=O)O[C@H]2CC[C@@]34CCCN3C(=O)CCC[C@H]4[C@H]2C)o1	n
O=C(NNC(=O)c1ccco1)c1ccc(NS(=O)(=O)c2cccs2)cc1	14	HuH7 TTR inh=n;TTR up confirm=n
O=[N+]([O-])c1cc(CN(CCO)CCO)ccc1O	n
Cc1ccc(NC(=O)CC2SC(=NC3CCCCC3)NC2=O)cc1 (stereo not drawn)	n
CC(=O)OCCN(C)c1cc(SC(C)C)c2nonc2c1[N+](=O)[O-]	17.8	HuH7 TTR inh=n;TTR up confirm=n
Cc1ccc(NC(=O)CSc2nnc(NC(=O)c3ccco3)s2)cc1	n
COc1ccc(S(=O)(=O)N2CCCOC2CNC(=O)C(=O)NCc2ccccn2)cc1 (stereo not drawn)	24.1	HuH7 TTR inh=n;TTR up confirm=n
Cc1cc(SCC(=O)c2cc3ccccc3o2)nc2ccccc12	n
COc1ccc(S(=O)(=O)Nc2ccc(NC(C)=O)cc2)cc1	n
CN(C)CCCn1c(NCc2ccc3c(c2)OCO3)nc2ccccc21	10	HuH7 TTR inh=n;TTR up confirm=n
COc1ccccc1C(O)c1nccn1C (stereo not drawn)	14.4	HuH7 TTR inh=n;TTR up confirm=n
COc1ccccc1CNC(=O)c1ccc2c(=O)n(CC3CCCO3)c(=S)[nH]c2c1 (stereo not drawn)	n
SMILES	TTR transcr act	others
CCOC(=O)[C@@]12CCC3=C1N(CCC3)C(=O)[C@H](CC(=O)N1CCOCC1)C2	n
COc1ccc(-n2c(C)cc(C(=O)COC(=O)Cn3cnc4ccccc43)c2C)cc1	n
CCCCCCCCN1C(=O)[C@@H](CC(=O)NCCCC)C[C@@]2(C(=O)OC)C1=C[C@H](COCc1ccccc1)O[C@@H]2C	n
CCCCn1c(N)c(N(CC(C)C)C(=O)Cn2c(=O)oc3ccccc32)c(=O)[nH]c1=O	n
COC1=C(Nc2ccc(OC)cc2)C(=O)C(OC)=C(Nc2ccc(OC)cc2)C1=O	n
Fc1ccccc1C1c2cccn2CCN1C(=S)Nc1ccc(Br)cc1 (stereo not drawn)	n
CC(C)C[C@H](NC1(C(=O)NC2CCCCC2)CCN(C(=O)OC(C)(C)C)CC1)C(=O)NCCc1c[nH]c2ccccc12	n
CCOC(=O)[C@]12CCCC=C1N(Cc1ccc(OC)cc1)C(=O)[C@@H]2CC(=O)NCCCN1CCCC1=O	n
C/C=C/C=C\C(=O)Nc1cccc(C2=NOC3(C2)C[C@@H](C(N)=O)N(C(=O)/C(C)=C/C)C3)c1 (stereo partly drawn)	n
CC(C)OC(=O)CSc1nc2ncc(Cl)cc2[nH]1	n
COc1cc2c(cc1OC)C(c1cccnc1)CC(=O)N2 (stereo not drawn)	n
C[C@H]1C(=O)[C@]23C[C@H]1CC[C@H]2[C@]1(C)[C@@H](O)CC[C@@](C)(C(=O)O)[C@H]1C[C@@H]3O	n
CCOc1cccc(CNc2ccc(O)cc2)c1OCc1ccc(Cl)cc1Cl	n
O=C(c1ccccc1)c1cccs1	n
Cc1cccc(OCC(=O)NCCNC(=O)c2ccccn2)c1	n
c1ccc2c(c1)nc(NCc1ccc3c(c1)OCO3)n2CCN1CCOCC1	n
C[C@H]1[C@@H](OC(=O)N2CCOCC2)CC[C@@]23CCCN2C(=O)CCC[C@@H]13	n
CC1CCC(=O)N(CCSc2ccccc2)CC1 (stereo not drawn)	n
CCN1CCN(c2nc(-c3ccccn3)nc3ccccc23)CC1	10.6	HuH7 TTR inh=n;TTR up confirm=n
COc1ccc(C2Nc3ccccc3C(=O)N2Cc2ccco2)cc1COc1ccccc1C (stereo not drawn)	n
COc1ccc(S(=O)(=O)N2CCOC2CNC(=O)C(=O)NCc2ccccc2OC)cc1 (stereo not drawn)	n
S=c1[nH]nc(-c2ccncc2)n1/N=C/C=C/c1ccccc1	n
Cc1cc(C(=O)N[C@H](c2ccccc2)[C@@]2(C)C[C@@H]2[C@@H](C)C(=O)Nc2ccc3ccccc3c2)n(C)n1	n
C#CCN1C(=O)[C@]2(NCCc3c2[nH]c2ccc(OC)cc32)c2ccccc21	n
CN1C(=O)c2cc(NC(=O)c3ccc(F)cc3)ccc2OC[C@H]2O[C@H](CC(=O)NC3CCC3)CC[C@H]21	n
SMILES	TTR transcr act	others
COc1ccc(CC(=O)NCc2ccccc2)cc1OC	n
c1nc(NC[C@@H]2CCCO2)c2cc(-c3ccc4c(c3)OCO4)ccc2n1	n
CCOC(=O)N/N=C/c1ccc(F)cc1F	26	HuH7 TTR inh=n;TTR up confirm=n
Cc1cc(C)c(C)c(OCC(=O)O/N=C(\N)c2ccncc2)c1	n
Cc1cc(C)n(C(=O)CNc2cccc(Cl)c2C)n1	11	HuH7 TTR inh=n;TTR up confirm=n
CCOC(=O)C1(Cc2ccccc2)CCN(Cc2cn[nH]c2-c2ccccc2)CC1	n
CN(C)c1ccc(C(=O)OCC(=O)N2CCCCCC2)cc1	n
O=C(O)CCN1C(=O)/C(=C/c2ccc(F)cc2F)SC1=S	n
COC(=O)[C@]12C[C@H](CC(=O)NCc3ccc(C)o3)C(=O)N(Cc3ccco3)C1=C[C@H](C1CCCC1)O[C@@H]2C	n
CCc1ccccc1NC(=O)c1ccc(OCc2c(C)noc2C)cc1	48.9	HuH7 TTR inh=n;TTR up confirm=n
O=C(CSc1ccc(Cl)cc1)Nc1cccc(-c2nc3ncccc3o2)c1	n
Clc1ccc2c(c1)c1ccccc1n2CN1CCOCC1	21.6	HuH7 TTR inh=n;TTR up confirm=n
CC(=O)Nc1ccc2nc(CN3CCN(CC=C(C)C)C(CCO)C3)ccc2c1 (stereo not drawn)	67	HuH7 TTR inh=n;TTR up confirm=n
COc1ccc(S(=O)(=O)NC2CCN(C#N)CC2)cc1	n
O=C(N/N=C/C=C/c1ccccc1)c1n[nH]c2c1CCC2	11	HuH7 TTR inh=n;TTR up confirm=n
